PMC4336329 (PLoS ONE, 2015)
Among all 310,000 compounds or so, about 14,000 (4.5%) showed an effect of 50% or more. Effects have a minus sign here. Only a selection was taken, and strong results are over-represented in it overall.

Target: human ether-à-go-go-related gene (hERG) potassium channel (human, UniProt Q12809)
Experiment: primary screen, population patch clamp on CHO cells stably expressing hERG; higher = less effect of the substance
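Further: peak tail current of the secondary pulse compared with the same well before compound.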

human ether-à-go-go-related gene (hERG) potassium channel, sequence (Q12809 whole entry, looked up): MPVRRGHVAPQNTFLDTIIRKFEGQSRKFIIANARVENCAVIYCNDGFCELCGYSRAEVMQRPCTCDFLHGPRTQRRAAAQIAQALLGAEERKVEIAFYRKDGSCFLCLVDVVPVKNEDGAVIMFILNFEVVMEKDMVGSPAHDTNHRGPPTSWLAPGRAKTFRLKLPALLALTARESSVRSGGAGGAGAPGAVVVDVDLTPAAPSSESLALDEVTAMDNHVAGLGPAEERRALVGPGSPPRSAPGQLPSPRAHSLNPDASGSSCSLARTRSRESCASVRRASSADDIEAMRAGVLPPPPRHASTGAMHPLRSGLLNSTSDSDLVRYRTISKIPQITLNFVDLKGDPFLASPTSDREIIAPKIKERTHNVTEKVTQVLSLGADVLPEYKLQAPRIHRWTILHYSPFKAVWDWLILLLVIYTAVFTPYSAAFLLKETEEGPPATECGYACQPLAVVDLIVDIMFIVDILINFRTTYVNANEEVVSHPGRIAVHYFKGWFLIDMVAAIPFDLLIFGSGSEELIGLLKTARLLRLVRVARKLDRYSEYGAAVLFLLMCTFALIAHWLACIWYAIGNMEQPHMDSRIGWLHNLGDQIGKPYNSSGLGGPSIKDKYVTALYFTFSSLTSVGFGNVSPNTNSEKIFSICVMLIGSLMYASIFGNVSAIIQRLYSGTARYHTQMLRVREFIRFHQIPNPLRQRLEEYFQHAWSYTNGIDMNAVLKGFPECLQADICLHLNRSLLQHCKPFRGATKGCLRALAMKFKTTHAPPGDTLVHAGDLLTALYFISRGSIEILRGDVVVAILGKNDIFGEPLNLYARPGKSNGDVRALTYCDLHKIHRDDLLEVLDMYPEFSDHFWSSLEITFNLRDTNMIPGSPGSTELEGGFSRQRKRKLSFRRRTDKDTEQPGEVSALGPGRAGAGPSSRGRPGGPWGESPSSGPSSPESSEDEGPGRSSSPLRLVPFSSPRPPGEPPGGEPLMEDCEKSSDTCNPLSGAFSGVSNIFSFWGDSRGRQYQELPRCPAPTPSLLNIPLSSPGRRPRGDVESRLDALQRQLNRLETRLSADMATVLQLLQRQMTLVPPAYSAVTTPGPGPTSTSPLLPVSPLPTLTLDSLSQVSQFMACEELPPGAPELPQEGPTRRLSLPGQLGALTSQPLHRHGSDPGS

Structure (SMILES) | hERG current change (%, negative = inhibition) at 10uM [%]
COc1ccc(N(CC(=O)N2CCc3ccccc32)S(=O)(=O)c2c(C)n[nH]c2C)cc1 | -18.6
CN(C(=O)COC(=O)c1ccccc1NC(=O)c1ccco1)C1CCS(=O)(=O)C1 (stereo not shown) | -62.3
CCc1nc(N2CCN(C(=O)c3ccco3)CC2)c2c3c(sc2n1)CCCC3 | -65.3
Cc1ccc(-n2cc(CN3CCN(c4ccccn4)CC3)c(-c3ccc(F)cc3)n2)cc1 | 11.2
COc1cccc(CN2CCN(Cc3ccc(O)c(OC)c3)CC2CCO)c1 (stereo not shown) | -5.76
Cc1cc(C)n2ncnc2n1 | 2.2
C/C(N)=C(/C#N)C(=O)COC(=O)c1cccc2ccccc12 | -8.17
CCn1c(CO)nc2c1c(=O)[nH]c(=O)n2Cc1ccccc1 | 17.7
O=C(CN1CCC(C(=O)c2ccc(F)cc2)CC1)Nc1ccccc1Cl | -20.5
C[n+]1c2n(c3ccccc31)N=C(c1ccc(Cl)cc1)CS2.[Br-] | -69
N#C/C(=C/c1ccncc1)c1nc2ccccc2s1 | 2.23
O=C(NNC(=O)C12CC3CC(CC(C3)C1)C2)c1csc(N2CCOCC2)n1 | 11.3
CCS(=O)(=O)C1=NSC2=NC(=O)/C(=C\c3ccc(OC(=O)c4ccco4)c(OC)c3)C(=N)N21 | 8.51
c1cc(-c2nnc3n2CCC3)[nH]n1 | 12.5
CCC(Sc1nc2ccsc2c(=O)n1-c1ccc(Cl)c(C)c1)C(=O)NCc1ccco1 (stereo not shown) | -16.8
CC(C)c1cc(CNC(=O)c2ccc(OC3CCN(Cc4ccccn4)CC3)cc2)on1 | -16.1
O=C(NCCc1cccc(F)c1)[C@@H]1CSC2c3ccccc3C(=O)N21 (stereo partly shown) | -13.9
CC(C)CNc1nc(N)c([N+](=O)[O-])c(N2CCCCCC2)n1 | -0.987
CCN(CC)CCN(C(=O)c1ccc(C(=O)c2ccccc2)cc1)c1nc2ccc(OC)cc2s1.Cl | -45.9
Cc1ccc(NC(=O)C2CCN(S(=O)(=O)c3c(C)n[nH]c3C)CC2)nc1 | -23
CCOC(=O)N1CCN(C(=O)c2cc(-c3ccncc3)nc3ccccc23)CC1 | -48.4

Structure (SMILES) | hERG current change (%, negative = inhibition) at 10uM [%]
Cc1cccc(C)c1NC(=O)c1cc2c(=O)c3ccccc3oc2nc1C(F)(F)F | -3.38
Cc1cc(C)n(-c2nc(Nc3ccccc3)nc(-n3nc(C)cc3C)n2)n1 | 15.6
Cc1cc(C)n(CCN(C)C(=O)CCc2nnc(-c3ccc4c(c3)OCO4)o2)n1 | -51.7
C=CCNCCOc1c(C)cc(C)cc1Cl.O=C(O)C(=O)O | -21.2
COP(=O)(CC(=O)O)c1ccccc1 (stereo not shown) | -5.99
CCCCSCCCNC(=O)c1cn(CC)c2ccc(S(=O)(=O)N3CCOCC3)cc2c1=O | -44.9
Cn1cc(CNCc2cn[nH]c2-c2ccc(F)cc2)c(-c2ccc3c(c2)OCCO3)n1 | -21.6
Cc1ccc2c(c1)CCCN2N=O | 0.938
COc1ccc(NC(=O)CN(C)C(=O)c2cccc3ccccc23)cc1 | 3.09
COc1cccc(C(=O)C2CCCN(Cc3c(C)n(C)n(-c4ccccc4)c3=O)C2)c1 (stereo not shown) | -21.2
Brc1ccc(-[n+]2c(-c3ccccc3)cc(-c3ccccc3)cc2-c2ccccc2)cc1.[O-][Cl+3]([O-])([O-])[O-] | -73.8
O=C(CN1CCOCC1)Nc1ccccc1Sc1ccc(Cl)cc1 | -44.1
Fc1ccc(-[n+]2nc(Nc3ccccc3)sc2-c2c(Cl)cccc2Cl)cc1.[Cl-] | -64
CC(C)Nc1nc(NNc2nc(Cl)nc(NC(C)(C)C)n2)nc(NC(C)C)n1 | 10.1
Cc1ccc(-n2c(C)nnc2SCC(=O)N(C)C2CCS(=O)(=O)C2)cc1 (stereo not shown) | 12.9
COc1ccc(CN(C(=O)c2ccco2)C2CC(C)N(C)CC2C)cc1 (stereo not shown) | -53.4
CC(C)N1CCN(Cc2nc(-c3ccccc3)cs2)CC1CCO (stereo not shown) | -47.7
O=C(/C=C/c1ccccc1)NCCN1CCOCC1 | 20.6
CCn1cc(C(=O)N2CCCCC2)c(=O)c2cc(S(=O)(=O)N3CCC(C)CC3)ccc21 | -18.4
Cc1c(C(=O)N2CCCCC2)c(S(=O)(=O)N2CCC(C)CC2)c(C)n1C | 3.48
CC(C)c1ccc(OCC(=O)NC2=NCCS2)cc1 | 1.4

Structure (SMILES) | hERG current change (%, negative = inhibition) at 10uM [%]
COc1cccc(N2CCN(CC(=O)Nc3ccc(SC(F)F)cc3)CC2)c1 | -65.5
CN(Cc1ccccn1)Cc1cn(Cc2ccccc2)nc1-c1ccc2c(c1)OCO2 | -20.6
CN(C)CCCN(Cc1cc2cc3c(cc2[nH]c1=O)OCO3)C(=S)Nc1ccccc1 | -36.6
O=C(NCc1ccco1)C1CCCN(S(=O)(=O)c2ccc(-n3cnnn3)cc2)C1 (stereo not shown) | -61.8
Cc1ccc(CSCCNC(=O)CN(c2cc(C)ccc2C)S(C)(=O)=O)cc1 | -23.5
CCCCCCCNC1=CC(=O)CC(c2ccco2)C1 (stereo not shown) | -76.9
COCC1CCCN(Cc2cn[nH]c2-c2cc3ccccc3o2)C1 (stereo not shown) | -47.5
Cc1cccc(OCC(=O)Nc2ccc(N3CCN(C(=O)c4ccccc4)CC3)cc2)c1C | 3.45
O=C1[C@H]2[C@H](C=CC[C@H]2C(=O)N2CCOCC2)CCN1Cc1ccc(Cl)c(Cl)c1 | -3.89
COc1ccc(NC(=O)CC(c2ccc(F)cc2)c2ccc(OC)cc2)cc1 (stereo not shown) | 23
CN(C)C(CNC(C(=O)Nc1ccc([N+](=O)[O-])cc1Br)c1ccccc1)c1ccccc1 (stereo not shown) | -66.5
Cc1ccccc1C(=O)N1CCN(c2ccc(NC(=O)c3ccco3)cc2)CC1 | 5.43
Cn1c(CN2CCN(C(=O)c3ccccc3)CC2)nc2cc([N+](=O)[O-])ccc21 | -67.3
CCOc1ccccc1N1CC(C(=O)Nc2c(C)n(C)n(-c3ccccc3)c2=O)CC1=O (stereo not shown) | 20.7
c1ccc(CN2CCN(Cc3ccc4c(c3)OCCO4)CC2)cc1 | -10.6
CC(C)(C)CN1CCNC(=O)C1CC(=O)NC1Cc2ccccc2C1 (stereo not shown) | 4.08
COc1cccc(NC(=O)CCNS(=O)(=O)c2cccc3nsnc23)c1 | 1.56
Cc1cc(C)cc(NC(=O)[C@H](NC(=O)[C@@H]2Cc3ccccc3CN2)c2ccccc2)c1 | -0.0454
CCOc1cccc(C(=O)Nc2ccccc2N2CCN(C(=O)C(C)C)CC2)c1 | -70
CC(Sc1nnc(-c2ccc(OC(F)F)cc2)n1N)C(=O)NCC1CCCO1 (stereo not shown) | -24.2
COc1cc(C(=O)NCCNc2nc3ccc(C)cc3cc2C#N)cc(OC)c1OC | -4.74

Structure (SMILES) | hERG current change (%, negative = inhibition) at 10uM [%]
CCOC(=O)N1CCN(C(=O)CNC(=O)c2nn(-c3ccc(OC)cc3OC)c(=O)c3ccccc23)CC1 | -4.94
COc1ccc(NC(=O)C(c2ccccc2)N(C)C(=O)c2cnccn2)cc1 (stereo not shown) | 1.47
CC(C)C(=O)Nc1ccc(NC(=O)c2ccc(COc3ccccc3)cc2)cc1 | 16.3
O=C1N/C(=N\N=C\c2cccs2)SC1Cc1ccc(Cl)c(Cl)c1 (stereo not shown) | 16.1
O=C(Nc1ccc(S(=O)(=O)N2CCOCC2)cc1)c1ccccc1F | 6.32
COc1cc(NC(=O)c2ccc(NS(=O)(=O)c3c(C)noc3C)cc2)cc(OC)c1 | 1.03
O=C(Nc1ccc(C(F)(F)F)cc1)C1CCCN1S(=O)(=O)c1cccc2cccnc12 (stereo not shown) | -51.9
CCn1cc(/C=C(\NC(=O)c2ccc(OC)c(OC)c2)C(=O)N2CCN(C)CC2)c2ccccc21 | -32.8
COc1ccc2c(c1)[C@H]1[C@H](CO2)[C@H](c2ccccc2)[C@]2(C)C(=O)N(CC3CCCO3)CC(=O)N12 (stereo partly shown) | -2.94
CCOC(=O)c1sc2ncnc(OC)c2c1C | 13.3
COc1ccc(Nc2cc(C(=O)NCCCN3CCN(C)CC3)c3ccccc3n2)cc1OC | 1.49
N#Cc1c(N)oc(-c2ccco2)c1-c1ccco1 | 1.98
N#CCOC(=O)c1c2c(nc3ccccc13)CCC2 | -23.1
COCCNC(=O)Cn1cc2c(n1)CCC(C)C2 (stereo not shown) | 21.2
O=C(OCc1nnc(-c2ccccc2)o1)C1CC(=O)N(CCc2ccccc2)C1 (stereo not shown) | -31
CCOC(=O)Cc1csc(NC(=O)CC)n1 | 3.71
CCN1/C(=C/c2ccc3ccccc3[n+]2CC)C=Cc2ccccc21.[Cl-] | -82.5
Cc1cc(N2CCN(C)CC2)n2nc(-c3ccc(Cl)cc3)nc2n1 | -77.3
CCOC(=O)c1c(NC(=O)CN2CCN(C(=O)c3ccco3)CC2)sc(C(N)=O)c1C | -20.1
